Source: PubChem (Broad Institute)
Shown are actives, neighbours in structure and some others; about 6.8% of the full set was active somewhere.
Pf Dd2 inh – P. falciparum Dd2 growth inhibitors, primary screen, SYBR Green fluorescence, single dose replicates | actives 2.3% (n = 94,000) | activity change, % at 10 µM | 72 h; hits give low values; in the data active means activity change below about -80%
T cruzi growth-1 – T. cruzi intracellular proliferation inhibitors, primary screen, cell-based, beta-gal Tulahuen parasites, NIH3T3 host, luminescence; actives 5.9% (n = 77,000); AID 624255, 2012; T. cruzi beta-gal in NIH3T3, GalScreen luminescence, 90 h; inhibition, % at 8.34 µM;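 active means mean inhibition above about 93%, with at least 55% of replicates each passing it, limit read from the data, passing the limit was not always enough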
C diff growth – C. difficile growth inhibitors, primary screen, HTS; Clostridium difficile clinical isolate growth, OD600, 24 h; hits give low values; growth activity, negative = inhibition, % at 16 µg/mL (by protocol); actives 0.25% (n = 86,000);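 active means mean growth activity at or below -80% and every replicate also at or below -80%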
T cruzi growth-2 – T. cruzi intracellular proliferation inhibitors, confirmation, cell-based, NIH3T3 host, beta-gal parasite, luminescence, cherry-pick; actives 72% (n = 5,600); T. cruzi beta-gal in NIH3T3, GalScreen luminescence, 90 h; AID 651739, 2012; shares compounds with T cruzi growth-1; inhibition, % at 8.35 µM;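 active means mean replicate inhibition above about 95% and at least 55% of replicates individually reaching it, limit read from the data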
T cruzi growth-3 – inhibitors of intracellular T. cruzi replication, confirmation, NIH3T3 host cells, beta-gal parasites, cherry-pick, set 2. T. cruzi beta-gal in NIH3T3, GalScreen luminescence, 90 h. actives 21% (n = 5,600). inhibition, % at 2.09 µM. shares compounds with T cruzi growth-1;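 active means mean inhibition above about 95%, with at least 55% of replicates also reaching it, limit read from the data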
3T3 cytotox – cytotoxicity in mouse NIH/3T3 fibroblasts, confirmation, cytotoxicity control for T. cruzi proliferation inhibitor project, cell-based, cherry-pick, single point; shares compounds with T cruzi growth-1; NIH/3T3 viability, CellTiter-Glo ATP luminescence, 90 h; cytotoxicity (signal decrease), % at 8.35 µM; actives 14% (n = 5,600); AID 651742, 2012;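 active means mean signal decrease across replicates above about 35% based on untreated-well scatter, with enough replicates individually passing, limit read from the data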
NIH3T3 tox 2 – NIH/3T3 fibroblast cytotoxicity, confirmation, cytotoxicity control, cell-based, cherry-pick, single point, set 2. shares compounds with T cruzi growth-1. NIH/3T3 viability, CellTiter-Glo ATP luminescence, 90 h. inhibition, % at 24.9 µM. actives 56% (n = 5,600);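 active means mean loss of cell viability signal at or above a set limit, and enough replicates individually reaching it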
Each line names hits and unclear results; the compound was inactive in the other large screens (follow-up assays come after a bar, where shown).

OC[C@@H]1[C@H](c2ccc(Br)cc2)[C@H]2CN(Cc3ccccn3)CCCCN12	T cruzi growth-1 97.0 | T cruzi growth-2 99.2 | T cruzi growth-3 inactive | 3T3 cytotox inactive | NIH3T3 tox 2 inactive
O=C(C1CCOCC1)N1CC(=O)N2[C@H](CO)[C@@H](c3ccc(C#CC4CCCC4)cc3)[C@@H]2C1	none (no result: T cruzi growth-1)
C[C@@H]1CN([C@@H](C)CO)S(=O)(=O)c2ccc(-c3cncnc3)cc2O[C@@H]1CN(C)Cc1cccnc1	none
O=C(Nc1ccc(F)cc1)N1CCCCN2[C@H](C1)[C@H](c1ccc(-c3cccc(F)c3)cc1)[C@@H]2CO	T cruzi growth-1 116.5 | T cruzi growth-2 109.4 | T cruzi growth-3 inactive | 3T3 cytotox inactive | NIH3T3 tox 2 78.8
C[C@@H]1CN([C@@H](C)CO)C(=O)c2cc(-c3ccccc3F)cnc2O[C@H]1CN(C)C(=O)C1CCOCC1	none (no result: T cruzi growth-1)
CCCNC(=O)N(C)C[C@@H]1Oc2cc(C#CCC(C)C)ccc2S(=O)(=O)N([C@H](C)CO)C[C@@H]1C	none
C[C@@H]1CN([C@H](C)CO)S(=O)(=O)c2ccc(C#Cc3ccccc3)cc2O[C@H]1CN(C)S(C)(=O)=O	none
COCC#Cc1ccc(CC[C@H]2O[C@H]3CC[C@H](CO)O[C@H]3C[C@H]2n2cc(C(C)(C)O)nn2)cc1	none (no result: T cruzi growth-1)
C[C@@H]1CN([C@H](C)CO)S(=O)(=O)c2ccc(C#CC3CCCC3)cc2O[C@H]1CN(C)Cc1cccnc1	Pf Dd2 inh -81.7, T cruzi growth-1 97.1 | T cruzi growth-2 inactive | T cruzi growth-3 inconclusive | 3T3 cytotox inactive | NIH3T3 tox 2 104.6
